Source: PubChem BioAssay (Sanford-Burnham Center for Chemical Genomics)
TROY signal inh – inhibitors of TROY-dependent NF-kB signaling; Q293 LMP1-TROYcd NF-kB luciferase reporter, 4 h; inhibition, % at 10 µM; 360,000 compounds, 0.98% hits; AID 1347056;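 active = compounds whose plate-normalised and pattern-corrected inhibition of the luciferase reporter signal at the single screening dose is 50% or more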
HIF-2a block – HIF-2a inhibition; inhibition, % at 18.8 µM; 360,000 compounds, 0.72% hits; 786-0 RCC cells HIF-2a reporter, luciferase luminescence, overnight;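 active = inhibition of the luminescence signal of 40% or more relative to plate controls, in a single-dose primary screen at 18.75 µM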
CF NFkB inh – cystic fibrosis NF-kB activation inhibition. KKLEB NF-kB-GFP reporter, PAF-induced, GFP fluorescence overnight. inhibition, % at 5 µM. 360,000 compounds, 0.86% hits. AID 588850;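 active = at least 50% inhibition at 5 µM, scaled per plate between neutral and stimulator controls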;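 also: PAF is a Pseudomonas aeruginosa culture filtrate used as stimulus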
Peg3 prom inh – reduces Peg3 promoter-driven luciferase expression in HeLa; HeLa PEG-Prom luciferase reporter, luminescence, overnight; inhibition, % at 20 µM; 360,000 compounds, 1.7% hits;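 active = inhibition of at least 50% at 20 µM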
TWEAK Fn14 block – inhibitors of TWEAK-Fn14 interaction signaling | TWEAK-stimulated Fn14 reporter cells, luciferase luminescence, 8 h | inhibition, % at 10 µM | 360,000 compounds, 2% hits; in the data active = inhibition above about 50%
KKLEB cytotox – counter-screen for CF NF-kB inhibitors: cytotoxicity | activity change (cytotoxicity), % at 5 µM | 360,000 compounds, 0.36% hits | KKLEB CF airway cells viability, ATPlite luminescence, overnight; active compounds read low; cells stimulated with P. aeruginosa culture filtrate;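 active = corrected activity change at or below -50% at 5 µM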
Large screens that a line does not name were inactive. Compounds with a hit are over-represented: about 4% of the library has one in this group of screens.

COc1ccccc1Nc1nc(-c2ccccc2)nc2ccccc12	none
CN(C)c1ccc(C(=O)n2nnc3ccccc32)cc1	CF NFkB inh 68.8, TWEAK Fn14 block 94.0
O=C(CN1C(=O)COc2ccccc21)N(Cc1cccnc1)Cc1cccc(F)c1	TWEAK Fn14 block 67.5
CCOC(=O)c1c(C)[nH]c(C(=O)N/N=C\c2ccccc2O)c1C	none
Cc1nc2c(-c3ccccc3)c(C)[nH]n2c(=O)c1Cc1ccccc1	none
Nc1ccc(-c2nc3cc(N)ccc3o2)cc1	none
Nc1ccc2oc(-c3ccccc3Cl)nc2c1	TWEAK Fn14 block 51
Cc1ccccc1/C=N/NC(=O)CSc1nc2ccccc2o1	TWEAK Fn14 block 65.0
COc1cc(CNc2ccc3c(c2)OCCO3)ccc1OCC(N)=O	none
CC(=O)c1ccc(N2CCN(c3ccc(S(=O)(=O)NCCCN(C)C)cc3[N+](=O)[O-])CC2)cc1	Peg3 prom inh 79
Cn1c(=O)c2[nH]c(CCCCc3nc4ccccc4[nH]3)nc2n(C)c1=O	none
CC(=O)Nc1ccc(-c2csc(Nc3cc(C)ccn3)n2)cc1	TWEAK Fn14 block 50.3
O=C(O)c1ccc(OCc2ccc(C(=O)O)o2)cc1	none
CCOC(=O)N1CCN(S(=O)(=O)/C=C/c2ccccc2)CC1	none
CN(C)c1ccc(-c2nc3cc(N)ccc3o2)cc1	TWEAK Fn14 block 74, KKLEB cytotox -60
CCOC(=O)CC1(C)Sc2ccccc2N1S(=O)(=O)c1ccc(C)cc1 (centres undefined)	none (no result: TROY signal inh, CF NFkB inh, Peg3 prom inh, TWEAK Fn14 block, KKLEB cytotox)
Cc1ccc(CN2C(=O)C(=O)c3cc(C)ccc32)cc1	none
COc1cccc(CNc2nc3cc(-c4ccsc4)sc3c(=O)n2C)c1OC	TWEAK Fn14 block 81.8
CCOc1ccc(NC(=S)Nc2ccc(Br)cc2Cl)cc1	TROY signal inh 57.5
Cc1ccc(-c2nnc(Nc3ccccc3)o2)cc1	TROY signal inh 65.5, TWEAK Fn14 block 93.7
COc1ccccc1N/C(N)=N/c1nc(CSc2ccc(C)cc2)cc(=O)[nH]1	none
Cc1ccc(C)c(S(=O)(=O)/N=C2\C=C(NS(=O)(=O)c3ccccc3)C(=O)c3ccccc32)c1	none
O=C(c1ccccc1)c1ccc(C(=O)N2CCN(c3ccccc3O)CC2)cc1	none
Brc1ccc(-c2nc(-c3ccccn3)no2)o1	TROY signal inh 55.8, TWEAK Fn14 block 91.3
COC(=O)c1ccc(NC(=O)C2CCCN2C(=O)OCc2ccccc2)cc1 (centres undefined)	none
O=C(NC1CCCCC1)C(c1cccnc1)N(C(=O)CCl)c1ccc(F)cc1 (centres undefined)	Peg3 prom inh 69
CSc1nnc(-c2ccc(S(=O)(=O)N3CCCCC3)cc2)o1	none
COc1cc(/C=C2/C(=O)ON=C2c2ccccc2)ccc1O	HIF-2a block 53.2
Cc1ccc2c(c1)-c1cc(C)ccc1C2=O	TWEAK Fn14 block 64
O=C(c1cnc2ccc3ccccc3c2c1)c1cc(F)ccc1O	TWEAK Fn14 block 64
CC(C)(C)c1cc[n+](C2=C([O-])c3ccccc3C(=O)/C2=N\S(=O)(=O)c2ccccc2)cc1	TROY signal inh 60, TWEAK Fn14 block 80
Cc1c(C(=O)N2CCN(Cc3ccc4c(c3)OCO4)CC2)sc2ncnc(N3CCN(c4ccccc4)CC3)c12	TROY signal inh 53.2, Peg3 prom inh 57.5, TWEAK Fn14 block 87.4
Cc1ccc(NC(=O)C2CCCC2)cc1Cl	none
CCN(CC)CCNC(=S)Nc1ccc2nc(N3CCCC3)cc(C)c2c1	none
COc1ccc2cc3c(N)nn(C(=O)c4cccc(F)c4)c3nc2c1	none
CC(C)=CCCC(C)N(C=O)C(C)CCC=C(C)C (centres undefined)	TROY signal inh 50.1, TWEAK Fn14 block 52.7
CCCc1ccc(C(C)NC(=O)c2cnccn2)cc1 (centres undefined)	TWEAK Fn14 block 85 (no result: TROY signal inh)
C/C(=N\NC(=O)c1ccccc1O)c1cccs1	TWEAK Fn14 block 73.3
CN(C)CCNc1ccc(CO)c2sc3ccc(O)cc3c(=O)c12	HIF-2a block 49.8, Peg3 prom inh 100.0
COc1ccc(S(=O)(=O)N2CCOCC2)cc1NC(=O)COc1ccc(C(C)=O)cc1OC	none
CCc1ccc(OCc2ccc(C(=O)O)o2)cc1	TWEAK Fn14 block 53.9
Cc1cc2ccccn2c1C(=O)c1ccc([N+](=O)[O-])o1	Peg3 prom inh 98.9
NC(Cc1ccc(C(F)(F)F)cc1)c1csc(Nc2ccc(C(=O)NCc3ccco3)cn2)n1 (centres undefined)	Peg3 prom inh 86.2
Cc1ccc(/C=N/NC(=O)CSc2nc3ccccc3c(=O)n2-c2ccccc2C)s1	Peg3 prom inh 50.9
Cc1cc(C)n2nc(C(=O)NCc3cccc(C(F)(F)F)c3)nc2n1	TROY signal inh 51.1
COc1cccc(NC(=O)C2CCN(c3cnccn3)CC2)c1	TWEAK Fn14 block 98.2
COc1cc(Cl)c(C)cc1NC(=O)c1ccccc1NC(=O)CN1CCN(c2ccccn2)CC1	Peg3 prom inh 91.2
Cc1c2cnn(CC(=O)NCCCN3CC(C)CC(C)C3)c(=O)c2c(C)n1Cc1ccccc1Cl (centres undefined)	none
COc1ccc(OC)c(N/C(C)=C/C(=O)c2ccccc2)c1	none
O=C(Nc1cccc(S(=O)(=O)N2CCOCC2)c1)c1cc([N+](=O)[O-])ccc1N1CCOCC1	none
C(=N\N=C\c1ccccn1)/c1ccccn1	none
CC1C(=O)N2CCCc3cc(NC(=O)C4CC4)cc1c32 (centres undefined)	none
CCN(CC(=O)NCc1ccc(Cl)cc1)C(=O)COc1ccc(Cl)cc1Br	none
O=C(NCCCc1ccccc1)c1cccc(NC(=O)C2CCCCC2)c1	TWEAK Fn14 block 54.1
CCc1ccc([C@@H]2C[C@H]3[C@@H](CN2S(=O)(=O)c2ccc(C)cc2)C(=O)C[C@@H](c2ccc(Cl)cc2)N3S(=O)(=O)c2ccccc2C)cc1	none
CCOC(=O)N1C/C(=C\c2ccccc2)C(=O)/C(=C/c2ccccc2)C1	TROY signal inh 73.7, HIF-2a block 94.6, CF NFkB inh 88.7, Peg3 prom inh 112.0
CCN1/C(=C/C=C/c2sc3ccccc3[n+]2CC)Sc2ccccc21	TROY signal inh 53.3, Peg3 prom inh 77.6, TWEAK Fn14 block 96.0
CC(C)CC1C(=O)N(Cc2cn(Cc3ccco3)nn2)CCS(=O)(=O)N1Cc1ccc(-c2ccccc2)cc1 (centres undefined)	none
COc1ccc(-n2cc(-c3ccccc3)c3c(NCCCN4CCOCC4)ncnc32)cc1	none
CC1(C)Cc2cccc(OCC(=O)Nc3cc(S(C)(=O)=O)ccc3Cl)c2O1	none
COC(=O)CS(=O)(=O)c1nnc([C@H](Cc2ccccc2)NC(=O)OC(C)(C)C)o1	HIF-2a block 45, CF NFkB inh 66, Peg3 prom inh 104
c1ccc(CNC2CC3CCC2C3)cc1 (centres undefined)	none
CC(C)c1ccc(S(=O)(=O)/N=C2\C=C(NS(=O)(=O)c3ccccc3)C(=O)c3ccccc32)cc1	CF NFkB inh 73.7
